# Measurements published in PubChem BioAssay (Tox21).
# Values without a mark were called inactive. Records with an inconclusive call do not appear. Where a call stands in place of a potency, no number is given. The source made the active and inactive calls. Unless noted, calls follow the shape of the dose curve; as a rule, active = well fitted curve in the direction sought with a large enough effect in the repeat runs; inconclusive = weak or mixed curves; inactive = no such curve, though single readings can be large; an effect the other way counts as inactive or inconclusive. Positions of bridges follow the written chain, without caps; N, C: chain ends. Non-standard residues stand in square brackets, D forms with d. Residues, ends and D or L forms follow the SMILES beside them. hArg = N=C(N)NCCCC[C@H](N)C(=O)O; Mpa = O=C(O)CCS
# Columns and labels:
# [1] = qHTS assay to identify small molecule antagonists of the glucocorticoid receptor (GR) signaling pathway - cell viability counter screen (AID 720693); details: GR-bla HeLa viability, CellTiter-Glo luminescence, 18 h, with 5 nM dexamethasone present; series mostly up to 58.5 µM; also: nearly all actives have a fitted effect of over 55% in size
# [2] = qHTS assay for identifying genotoxic compounds that show differential cytotoxicity against isogenic chicken DT40 cell lines with known DNA damage response pathways - wild type cell line (AID 743012); details: DT40 wild type chicken cells viability, CellTiter-Glo, 40 h; series mostly up to 68.4 µM; also: nearly all actives have a fitted effect of over 60% in size; also: potency is read from the fitted curve at half-maximal effect
# Procedure, shortened: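 Viability of DNA repair-proficient chicken DT40 cells was assessed by CellTiter-Glo luminescence following 40 h compound exposure at 37 C/5% CO2.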
# [3] = qHTS assay for identifying genotoxic compounds that show differential cytotoxicity against isogenic chicken DT40 cell lines with known DNA damage response pathways - Rev3 mutant cell line (AID 743014); details: chicken DT40 Rev3-/- viability, CellTiter-Glo, 40 h; series mostly up to 68.4 µM; also: nearly all actives have a fitted effect of over 55% in size; also: potency is read from the fitted curve at half-maximal effect
# [4] = qHTS assay for identifying genotoxic compounds that show differential cytotoxicity against isogenic chicken DT40 cell lines with known DNA damage response pathways - Rad54/Ku70 mutant cell line (AID 743015); details: DT40 Rad54/Ku70 mutant viability, CellTiter-Glo, 40 h; series mostly up to 66.8 µM; also: nearly all actives have a fitted effect of over 60% in size; also: potency is read from the fitted curve at half-maximal effect
# [5] = qHTS assay to identify small molecule antagonists of the androgen receptor (AR) signaling pathway - cell viability counter screen (AID 743033; also: nearly all actives have a fitted effect of over 45% in size); details: AR-bla HEK293 viability, CellTiter-Glo luminescence, 16 h; series mostly up to 58.5 µM
# [6] = biological target: Androgen receptor (Homo sapiens) (UniProt P10275); experiment: qHTS assay to identify small molecule antagonists of the androgen receptor (AR) signaling pathway (AID 743035; active = well fitted inhibition curve with a large enough effect in the signal ratio in the repeat runs, not every such curve was filed as active; the % refers to the signal ratio); details: HEK293 AR-UAS-bla, R1881-stimulated, beta-lactamase FRET, 16 h; series mostly up to 58.5 µM
# Procedure, shortened: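 Reporter HEK293 cells were exposed to compounds and R1881 overnight (16 h, 37C); beta-lactamase activity was then quantified by FRET fluorescence.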
# [7] = biological target: Androgen receptor (Homo sapiens) (UniProt P10275); experiment: qHTS assay to identify small molecule agonists of the androgen receptor (AR) signaling pathway (AID 743036; active = well fitted activation curve with a large enough effect in the signal ratio in the repeat runs, with a control signal flat, not every such curve was filed as active; the % refers to the signal ratio); details: HEK293 AR-UAS-bla GripTite, beta-lactamase FRET ratio, 16 h; series mostly up to 62.4 µM
# Procedure, shortened: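 Reporter line: GeneBLAzer AR-UAS-bla-GripTite (HEK293). Steps: plate cells, 4 h rest, add compounds, 16 h at 37C, add LiveBLAzer B/G substrate, 2 h at RT, read fluorescence.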
# [8] = biological target: Androgen receptor (Homo sapiens) (UniProt P10275); experiment: qHTS assay to identify small molecule agonists of the androgen receptor (AR) signaling pathway using the MDA cell line (AID 743040; also: nearly all actives have a fitted effect of over 20% in size); details: MDA-kb2 AR-luc cells, MMTV luciferase, 16 h; series mostly up to 70.3 µM
# Procedure, shortened: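 Cell-based luciferase reporter: MDA-kb2, MMTV promoter (AR + GR response elements). 16 h compound exposure at 37C; ONE-Glo, 30 min RT, luminescence.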
# [9] = qHTS assay to identify small molecule antagonists of the androgen receptor (AR) signaling pathway using the MDA cell line - cell viability counter screen (AID 743041; also: nearly all actives have a fitted effect of over 45% in size); details: MDA-kb2 viability, CellTiter-Fluor, 16 h, cells co-treated with R1881 androgen agonist; series mostly up to 70.3 µM
# Procedure, shortened: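 In this qHTS counter assay, fluorescence intensity after CellTiter-Fluor addition indicated viability of MDA-kb2 AR-luc cells given compounds and R1881 for 16 h at 37C.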
# [10] = biological target: Androgen receptor (Homo sapiens) (UniProt P10275); experiment: qHTS assay to identify small molecule antagonists of the androgen receptor (AR) signaling pathway using the MDA cell line (AID 743042; also: nearly all actives have a fitted effect of over 55% in size); details: MDA-kb2 AR-luc, MMTV luciferase, R1881 antagonist, 16 h; series mostly up to 70.3 µM
# Procedure, shortened: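 MDA-kb2 cells (human breast carcinoma, stably carrying an MMTV-luciferase reporter responsive to AR and GR) were plated at 3,000 cells/well and preincubated 5 hr at 37C, then given compound plus R1881 agonist for 16 h. ONE-Glo luminescence was read.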
# Sequence of Androgen receptor (Homo sapiens) (P10275 whole entry, looked up): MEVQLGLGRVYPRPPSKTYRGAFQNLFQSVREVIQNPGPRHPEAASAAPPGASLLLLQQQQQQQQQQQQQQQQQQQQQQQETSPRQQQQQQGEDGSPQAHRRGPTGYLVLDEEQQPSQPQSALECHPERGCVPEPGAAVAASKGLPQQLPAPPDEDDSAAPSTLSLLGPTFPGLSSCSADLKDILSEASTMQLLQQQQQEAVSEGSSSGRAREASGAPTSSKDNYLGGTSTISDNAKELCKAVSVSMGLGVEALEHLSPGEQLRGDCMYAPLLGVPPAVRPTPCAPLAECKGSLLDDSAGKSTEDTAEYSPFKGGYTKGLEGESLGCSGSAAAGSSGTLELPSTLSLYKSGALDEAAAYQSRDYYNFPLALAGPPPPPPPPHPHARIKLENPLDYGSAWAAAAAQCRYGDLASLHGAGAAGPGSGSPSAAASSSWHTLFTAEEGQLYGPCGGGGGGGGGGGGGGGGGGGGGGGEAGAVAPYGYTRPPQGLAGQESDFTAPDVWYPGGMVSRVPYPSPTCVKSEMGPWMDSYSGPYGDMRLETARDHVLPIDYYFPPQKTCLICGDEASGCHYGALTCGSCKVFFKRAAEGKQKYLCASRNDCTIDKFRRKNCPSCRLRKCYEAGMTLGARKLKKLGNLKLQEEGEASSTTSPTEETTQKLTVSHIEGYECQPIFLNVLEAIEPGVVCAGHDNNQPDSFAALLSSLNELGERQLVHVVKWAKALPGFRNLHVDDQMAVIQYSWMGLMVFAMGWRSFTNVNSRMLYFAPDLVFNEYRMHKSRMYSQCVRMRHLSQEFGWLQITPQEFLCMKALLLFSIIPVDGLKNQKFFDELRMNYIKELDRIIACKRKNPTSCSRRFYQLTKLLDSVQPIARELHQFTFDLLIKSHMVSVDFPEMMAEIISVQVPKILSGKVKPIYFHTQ
SMILES,outcome [1],Potency [2],Potency [3],Potency [4],outcome [5],outcome [6],outcome [7],Potency [8],Potency [9],outcome [10],"activity change, negative = cytotoxicity [4]"
c1ccc(B(c2ccccc2)c2ccccc2)cc1,inactive,inactive,inactive,inactive,inactive,–,–,–,–,–,–
NCCOCCN,inactive,inactive,inactive,inactive,inactive,–,–,–,–,–,–
CCOC(CN1CCN(CC(C)C(=O)c2ccccc2)CC1)c1ccccc1 (stereo not drawn),inactive,10.6 µM (active),13.3 µM (active),18.8 µM (active),inactive,–,–,–,–,–,–
Nc1nnnn1-c1ccccc1,inactive,inactive,inactive,inactive,inactive,–,–,–,–,–,–
CCC[C@@H]1C[C@@H](C(=O)N[C@@H]([C@H]2O[C@H](SC)[C@H](O)[C@@H](O)[C@H]2O)[C@@H](C)O)N(C)C1,inactive,inactive,inactive,inactive,inactive,–,–,–,–,–,–
Cc1ccc(C(C)NC(=O)[C@@H](NC(=O)OC(C)C)C(C)C)cc1 (stereo partly drawn),inactive,inactive,inactive,inactive,inactive,–,–,–,–,–,–
CCn1cc(C(=O)O)c(=O)c2cnc(N3CCCC3)nc21,inactive,inactive,inactive,inactive,inactive,–,–,–,–,–,–
CC(=O)OC(C)=O,inactive,inactive,inactive,inactive,–,–,–,–,–,–,–
Cc1c(N)cccc1Cl,inactive,inactive,inactive,inactive,inactive,–,–,–,–,–,–
COC(C)(OC)OC,inactive,inactive,inactive,inactive,inactive,inactive,inactive,inactive,inactive,inactive,–
CSc1cnccn1,inactive,inactive,inactive,inactive,inactive,–,–,–,–,–,–
Cc1c(NC(=O)c2cccnc2)c(=O)n(-c2ccccc2)n1C,inactive,inactive,inactive,inactive,–,–,–,–,–,–,–
O=C(O)CCCCCC(=O)O,inactive,inactive,inactive,inactive,inactive,–,–,–,–,–,–
CC(=O)CC(=O)Nc1ccc(C)cc1C,inactive,inactive,inactive,inactive,inactive,inactive,inactive,inactive,inactive,inactive,–
CC(C)CO,inactive,inactive,inactive,inactive,inactive,–,–,–,–,–,–
O=S(=O)(O)c1ccc2c(N=Nc3ccc(S(=O)(=O)O)c4ccccc34)c(O)c(S(=O)(=O)O)cc2c1,inactive,inactive,inactive,–,inactive,–,–,–,–,–,0.0993% [at 8.55 µM]
CC(=O)c1cc(C)oc1C,inactive,inactive,inactive,inactive,inactive,inactive,inactive,inactive,inactive,inactive,–

SMILES,outcome [1],Potency [2],Potency [3],Potency [4],outcome [5],outcome [6],outcome [7],Potency [8],Potency [9],outcome [10],"activity change, negative = cytotoxicity [4]"
CC(=O)O[C@H]1C[C@@H]2CC[C@@]1(C)C2(C)C,inactive,inactive,inactive,inactive,inactive,inactive,inactive,inactive,inactive,inactive,–
CN(C)CCOC(=O)C(c1ccccc1)C1(O)CCCC1 (stereo not drawn),inactive,inactive,inactive,inactive,inactive,–,–,–,–,–,–
CN(C)CCCCl,inactive,inactive,inactive,inactive,inactive,–,–,–,–,–,–
CN1C[C@@H]2C[C@H]1CN2c1cc2c(cc1F)c(=O)c(C(=O)O)cn2C1CC1,inactive,7.5 µM (active),9.44 µM (active),11.9 µM (active),inactive,–,–,–,–,–,–
C=Cc1ccc(C(C)(C)C)cc1,inactive,inactive,inactive,inactive,–,–,–,–,–,–,–
CCC(C)OC(C)CC (stereo not drawn),inactive,inactive,inactive,inactive,inactive,inactive,inactive,inactive,inactive,inactive,–
C=CC/C=C/C,inactive,inactive,inactive,inactive,inactive,–,–,–,–,–,–
NC(=O)[C@@H]1CSSCCC(=O)N[C@@H](CCCCN=C(N)N)C(=O)NCC(=O)N[C@@H](CC(=O)O)C(=O)N[C@@H](Cc2c[nH]c3ccccc23)C(=O)N2CCC[C@H]2C(=O)N1 ([Mpa][hArg]GDWPC-NH2; disulfide 1-7),inactive,inactive,inactive,inactive,–,–,–,–,–,–,–
CC(S)C(C)S (stereo not drawn),inactive,inactive,inactive,inactive,inactive,inactive,inactive,inactive,inactive,inactive,–
OC1OCCOC1O (stereo not drawn),inactive,inactive,inactive,inactive,inactive,–,–,–,–,–,–
CC1=C(O)C(=O)C(C)O1 (stereo not drawn),inactive,inactive,inactive,inactive,–,–,–,–,–,–,–
CO[Si](CCCn1c(=O)n(CCC[Si](OC)(OC)OC)c(=O)n(CCC[Si](OC)(OC)OC)c1=O)(OC)OC,inactive,inactive,inactive,–,–,–,–,–,–,–,–
N#CCC(=O)NN,inactive,inactive,inactive,inactive,inactive,–,–,–,–,–,–
CCc1occc(=O)c1O,inactive,inactive,inactive,inactive,inactive,–,–,–,–,–,–
CO[C@@]1(NC(=O)Cc2cccs2)C(=O)N2C(C(=O)O)=C(COC(N)=O)CS[C@@H]21,inactive,inactive,inactive,inactive,inactive,–,–,–,–,–,–
COC(=O)/C=C\C(=O)O,inactive,inactive,inactive,inactive,inactive,–,–,–,–,–,–
